From PubChem BioAssay
esBAF inh: blocks esBAF chromatin remodeling in mouse ES cells. Bmi1-luciferase knock-in reporter, 24 h; 100% = twice the neutral-well signal. reporter increase, % at 12.5 µM. 2% of 350,000 active. AID 602393; in the data active = activation above about 40%; inconclusive = no clear call, values can overlap the other calls;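 note: a rise in the Bmi1 reporter signal indicates esBAF inhibition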
Wnt bcat act: Wnt/beta-catenin pathway activation; activation, % at 9.35 µM; Wnt/beta-catenin reporter cell assay, activator, plate reader; 1.2% of 300,000 active; in the data active = activation above about 30%, passing the limit was not always enough; inconclusive = no clear call, values can overlap the other calls
FXN GAA850 act: activators of GAA850 frataxin (FXN) promoter | activation, % at 6 µM | HEK293 lucGAA850 FXN promoter luciferase reporter, 24 h; percent of 10 µM SAHA response | 0.56% of 360,000 active;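 active = activation above the average of all compounds screened plus 3 SD, cutoff fixed separately per campaign, cut at about 7.5% in these data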
AHR activator: human AHR activation; AID 2796; P35869; 2.5% of 320,000 active; activation, % at 5 µM; AHR-responsive luciferase reporter cells, luminescence; in the data active = activation above about 47%
Target sequence (P35869 whole entry, looked up): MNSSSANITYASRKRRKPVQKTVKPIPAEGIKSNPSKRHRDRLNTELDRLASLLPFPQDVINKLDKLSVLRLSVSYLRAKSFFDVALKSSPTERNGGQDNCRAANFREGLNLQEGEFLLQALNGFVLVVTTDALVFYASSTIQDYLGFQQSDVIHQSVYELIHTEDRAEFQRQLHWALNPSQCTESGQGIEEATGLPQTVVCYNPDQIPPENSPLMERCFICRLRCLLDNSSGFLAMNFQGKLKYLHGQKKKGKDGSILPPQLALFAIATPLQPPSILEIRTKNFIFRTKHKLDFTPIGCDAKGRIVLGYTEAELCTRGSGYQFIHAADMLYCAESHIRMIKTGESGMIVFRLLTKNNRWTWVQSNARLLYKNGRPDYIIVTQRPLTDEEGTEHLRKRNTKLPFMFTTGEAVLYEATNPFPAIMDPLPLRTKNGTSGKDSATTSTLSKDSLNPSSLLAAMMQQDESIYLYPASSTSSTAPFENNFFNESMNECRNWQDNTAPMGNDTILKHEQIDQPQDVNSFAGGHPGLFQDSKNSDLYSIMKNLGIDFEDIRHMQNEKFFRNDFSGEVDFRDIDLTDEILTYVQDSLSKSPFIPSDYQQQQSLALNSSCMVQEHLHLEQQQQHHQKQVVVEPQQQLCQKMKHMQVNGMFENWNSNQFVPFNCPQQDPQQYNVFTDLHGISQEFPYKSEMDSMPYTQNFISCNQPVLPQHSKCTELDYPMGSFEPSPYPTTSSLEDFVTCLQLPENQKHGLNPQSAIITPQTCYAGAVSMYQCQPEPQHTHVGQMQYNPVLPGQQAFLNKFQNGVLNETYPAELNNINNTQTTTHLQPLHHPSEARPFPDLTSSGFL
MITF TRPM1 HTS: increases MITF-driven TRPM1 promoter luciferase signal. SK-MEL-5 TRPM1-promoter luciferase, 24 h; % of positive control, neutral wells = 0. activation, % at 12.5 µM. 0.75% of 300,000 active. AID 588334;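 active = mean activation of at least 80% with every replicate also reaching 80%; inconclusive = mean reaches 80% but some replicate falls short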
Hits are given with their value; - = inactive; ? = inconclusive; . = no result shown. Only some compounds are listed: those with a hit (about 4.2% of all), similar ones and a draw of the others.

SMILES | esBAF inh | Wnt bcat act | FXN GAA850 act | AHR activator | MITF TRPM1 HTS
CCOc1ccc(-c2noc(-c3csc([C@@H]4C[C@H](O)[C@@H](CO)O4)n3)n2)cc1 | 81 | - | - | . | .
Brc1ccc(N=NNc2ccccc2)cc1 | 54 | - | - | 58 | -
Cc1ccc(C2=NN(C(=S)Nc3ccccc3)C(c3ccco3)C2)cc1 (stereo not given) | 80 | . | - | - | -
O=C(NCC1CC1)c1ccc2c3n(nc2c1)-c1ccc(Cl)cc1CO3 | 43.8 | - | - | - | -
Cc1ccc(N2CN=C(c3ccccc3)NC2=S)cc1 | 56.9 | . | - | - | -
O=C(NN=Cc1ccc2c(c1)OCO2)c1ccccc1 | - | 63 | - | . | -
CCCc1nc(-c2ccc(-c3ccc(F)cc3)cc2)no1 | 58 | . | - | - | .
O=C(NCCc1cnn(-c2ccccc2)c1)c1cc(COc2c(F)cccc2F)on1 | . | 38 | - | - | -
COc1ccc2cc(/C=C/C(=O)c3ccco3)c(Cl)nc2c1 | . | . | . | - | .
O=C(Nc1cccc2ccccc12)/C(Cl)=C/c1ccccc1 | . | . | - | 67.6 | -
Cc1ccccc1CN(C)C[C@@H]1OCc2cn(nn2)CCCC(=O)N([C@H](C)CO)C[C@@H]1C | - | . | . | . | .
CC(=O)c1c(C)[nH]c(C(=O)NNC(=O)c2ccc(C)cc2)c1C | - | - | - | - | -
CCCCc1nc2cc(C(=O)N3CCCC3)ccc2o1 | - | - | - | - | -
Cc1c(C(=O)/C=C/N(C)C)nnn1-c1ccc(Cl)c(Cl)c1 | . | 48 | - | - | .
Cc1ccc(S(=O)(=O)N2CC[C@@H]3[C@H]2c2cc(-c4ccc(C#N)cc4)ccc2N(C)[C@H]3CO)cc1 | - | . | . | . | .
O=C1CSC(=S)N1/N=C/c1cccnc1 | . | 40.9 | - | - | .
COc1ccc(NC(=O)N(C)C[C@H]2OCCCC[C@@H](C)Oc3ccc(NS(=O)(=O)c4cn(C)cn4)cc3C(=O)N([C@H](C)CO)C[C@H]2C)cc1 | - | . | . | . | .
CC1CCN(C(=O)CN2C(=O)c3ccccc3S2(=O)=O)CC1 | - | 48.4 | - | - | -
COc1cccc(Nc2nnc(SCN3C(=O)c4ccccc4C3=O)s2)c1 | . | - | - | - | -
O=C(NN=C1c2ccccc2-c2ccccc21)c1cccc(Br)c1 | . | - | - | 56 | -
C=C(C)CNC(=O)CCc1nnc(Cc2cccc(C(F)(F)F)c2)o1 | . | 55.7 | - | - | -
O=C(CCCCCn1c(=S)[nH]c2ccc(N3CCOCC3)cc2c1=O)NCc1ccc(Cl)cc1 | - | - | - | - | -
Cc1ccc(C(=O)Nc2cccc(-c3ccc(N4CCOCC4)nn3)c2)cc1[N+](=O)[O-] | 41.4 | 32.8 | - | - | 102.8
COc1ccc(S(=O)(=O)Nc2ccc3c(c2)[C@@H]2C[C@H](CC(=O)O)O[C@H](CO)[C@@H]2O3)cc1 | - | . | . | . | .
C[C@H](CO)N1C[C@H](C)[C@H](CN(C)Cc2ccccc2)Oc2c(NS(C)(=O)=O)cccc2C1=O | - | . | . | . | .
SMILES | esBAF inh | Wnt bcat act | FXN GAA850 act | AHR activator | MITF TRPM1 HTS
CC(=O)Nc1ccc(S(=O)(=O)C(C#N)c2nc3ccccc3nc2NCCO)cc1 (stereo not given) | - | 46 | - | - | -
C[C@H]1CN([C@@H](C)CO)C(=O)c2cc(C#Cc3cccc(F)c3)cnc2O[C@H]1CN(C)CC1CCCC1 | - | . | . | . | .
Cc1ccc(OCc2cc(C(=O)N3CCCCCCC3)no2)cc1C | - | - | - | - | -
Cc1cccc(-c2noc(Cc3ccccc3)n2)c1 | 103 | - | - | - | ?
COc1ccc2[nH]cc(C(=O)CNc3nc(C)cs3)c2c1 | 70 | 42 | - | - | .
COc1ccc(OC)c(Nc2nc(-c3cccs3)cs2)c1 | - | - | - | 47.7 | -
O=C(NC(=S)Nc1ccccc1)C1CCCCC1 | 41 | - | - | - | -
Cc1cccc(OCCNc2ccc(C(F)(F)F)cc2[N+](=O)[O-])c1 | . | . | - | - | 90
O=C(Nc1ccc2ccccc2n1)C1CCCCC1 | - | 48 | - | - | .
O=C(C[C@H]1CC[C@@H](NS(=O)(=O)c2ccc(F)cc2)[C@H](CO)O1)N1CCC(Cc2ccccc2)CC1 | - | . | . | . | .
COc1ccc(-c2nc3ccccc3nc2-c2ccccc2)cc1 | - | . | - | - | -
C=CCn1cccc(C(=O)Nc2ccc(OCC)cc2)c1=O | - | - | - | - | -
Cc1ccc(NC(=O)C2=NNC(=O)CC2)cc1F | . | 34 | - | - | -
O=C(Nc1nc2ccccc2[nH]1)c1cccc(F)c1 | - | 31 | - | - | -
O=c1c2cc(Br)ccc2nc(-c2ccc(Cl)cc2)n1O | - | - | - | 50.2 | -
C[C@H]1CCCCO[C@H](CN(C)C(=O)c2ccccc2)[C@@H](C)CN([C@@H](C)CO)C(=O)c2cc(NS(=O)(=O)c3cccs3)ccc2O1 | - | . | . | . | .
Cc1cccc(-n2c(=O)[nH]c3c(C(N)=O)nc(C(C)C)nc32)c1 | - | . | - | 53 | -
CN(Cc1ccccc1)c1nc(-c2ccc([N+](=O)[O-])cc2)nc2ccccc12 | - | . | - | - | -
Cc1ccc(NC(=O)Nc2ncccc2C)cc1 | . | - | - | 57.4 | -
O=C(N/N=C/c1cn(-c2ccccc2)nc1-c1ccc(F)cc1)c1ccc2c(c1)OCO2 | . | . | - | - | -
Cc1cc(C)c(N=Cc2c(O)c3ccccc3oc2=O)c(C)c1 | 57 | - | - | - | -
Cc1nnc(SCC(=O)Nc2ccc(O)cc2)c2ccccc12 | - | - | - | - | -
Cc1ccc(C(=O)N/N=C/C2=Cc3ccccc3OC2C)cc1 (stereo not given) | . | - | - | - | -
COCCNC(=O)/C(C#N)=C/c1cc(C)n(C2CCCCC2)c1C | . | - | - | - | 91
CC(C)NC(=O)N(C)C[C@H]1Oc2ccc(NC(=O)Cc3ccccc3)cc2CC(=O)N([C@H](C)CO)C[C@@H]1C | - | . | . | . | .
SMILES | esBAF inh | Wnt bcat act | FXN GAA850 act | AHR activator | MITF TRPM1 HTS
COc1ccccc1/C=C/C(=O)N1CCOCC1 | - | - | - | - | -
O=C(Nc1ccc2c(c1)[C@@H]1C[C@@H](CC(=O)N3CCc4ccccc4C3)O[C@@H](CO)[C@@H]1O2)C1CCOCC1 | - | . | . | . | .
Cc1c(N2C(=O)c3cccc4cccc(c34)C2=O)c(=O)n(-c2ccccc2)n1C | . | . | - | - | -
COc1cccc(OCc2cc(C(=O)N3CCN(c4ccccc4O)CC3)no2)c1 | 49 | - | - | - | 97
COc1ccnc(CSC(N)=Nc2cccc(C(F)(F)F)c2)c1 | . | - | - | 55.4 | -
CCSc1ncc(/C=N/Nc2ccc(F)cc2)n1C | - | . | - | 77.2 | -
O=C(N/N=C/c1cc2c(cc1Br)OCO2)c1cccnc1 | . | - | - | 48 | -
Cc1ccc(C(=O)Cn2nnc3ccccc32)cc1C | - | 47 | - | - | 110
CCC(=O)Nc1sc(C(=O)Nc2ccccc2F)c(C)c1C(=O)OC | . | - | - | - | ?
COc1ccc(-c2ccc3ccccc3n2)cc1OC | . | 31 | - | - | 100
COc1ccc(CN(C)C[C@H]2Oc3c(NC(=O)NC4CCCCC4)cccc3C(=O)N([C@H](C)CO)C[C@H]2C)cc1 | - | . | . | . | .
